Screening results: PubChem BioAssay, National Center for Advancing Translational Sciences (NCATS)
An excerpt weighted towards active compounds, which were near 21% of everything screened.
DT40 TDP1 CPT: growth inhibition of DT40 Tdp1-/-;hTDP1 cells with camptothecin (screen for TDP1 inhibitors) | Potency, µM (doses to about 46.2 µM), for the others: at the top dose activity change, negative = growth inhibition, usual class: inhibitors | 12% of 420,000 active | chicken DT40 Tdp1-/-;hTDP1 cells + 20 nM CPT, ATP luminescence, 48 h; also: potency is read from the fitted curve at half-maximal effect; % is scaled to controls: 0 for no effect and ±100 for the full control effect; nearly all actives have a fitted effect of over 55% in size
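Cell growth measured by CellTiter-Glo luminescence after a minimum 48 h, 37 C compound exposure with 20 nM CPT in Tdp1-knockout DT40 cells stably expressing hTDP1, seeded 400/well; qHTS titration format.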
DRD3 agonist: agonists of human D3 dopamine receptor; P35462; D3R DiscoveRx beta-arrestin cells, luminescence, 90 min; max activation, %; 0.58% of 410,000 active; AID 652048; in the data active = max activation above about 30%; also: 0% is about no effect
Target sequence (P35462 whole entry, looked up): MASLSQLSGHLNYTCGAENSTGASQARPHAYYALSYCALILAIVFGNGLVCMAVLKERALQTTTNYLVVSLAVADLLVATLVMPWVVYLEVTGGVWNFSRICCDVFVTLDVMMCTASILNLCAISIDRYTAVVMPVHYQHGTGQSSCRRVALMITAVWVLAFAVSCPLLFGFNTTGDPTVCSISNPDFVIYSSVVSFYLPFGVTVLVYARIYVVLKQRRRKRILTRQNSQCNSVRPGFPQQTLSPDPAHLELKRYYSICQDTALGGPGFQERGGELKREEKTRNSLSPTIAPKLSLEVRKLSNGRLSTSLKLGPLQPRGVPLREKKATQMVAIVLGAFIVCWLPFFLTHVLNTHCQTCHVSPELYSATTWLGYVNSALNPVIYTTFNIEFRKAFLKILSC
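Cells at 1500/well, incubated overnight, then treated with pinned compounds (dopamine as control) for 90 min at 37 degrees C. DiscoveRx reagent added for 30 - 60 minutes at room temperature; luminescence read.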
ClpP mod: qHTS Assay for Activators of ClpP | purified B. subtilis ClpP, FRET peptide cleavage, 20 min | ATP-dependent Clp protease proteolytic subunit (Bacillus subtilis (strain 168)), P80244 | Potency, µM (titrated, usually from 57.5 µM), for inactives: at the highest dose activity change, negative = active | 1.9% of 340,000 active; active = well fitted falling curve with a large enough effect; inconclusive = small, poorly fitted or top-dose-only effect; inactive = no such curve, though single readings can be large or run the other way; also: potency is read from the fitted curve at half-maximal effect; the source files actives as falling curves though it sought activators and does not explain the sign; nearly all actives have a fitted effect of over 65% in size
Target sequence (P80244 whole entry, looked up): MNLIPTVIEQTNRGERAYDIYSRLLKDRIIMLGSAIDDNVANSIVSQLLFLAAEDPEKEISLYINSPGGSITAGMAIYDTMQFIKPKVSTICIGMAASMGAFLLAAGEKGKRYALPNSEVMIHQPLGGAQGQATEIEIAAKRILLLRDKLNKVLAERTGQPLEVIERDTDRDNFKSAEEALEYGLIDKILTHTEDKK
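Buffer: 100 mM Tris/HCl pH8, 100 mM KCl, 0.05% low protease BSA, 2.5% glycerol, 0.01% Tween-20. ClpP 10 microg/mL final; 20 min RT; delta FRET normalized to ADEP and DMSO controls.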
TDP1 cell noCPT: qHTS for Inhibitors of human tyrosyl-DNA phosphodiesterase 1 (TDP1): qHTS in cells in absence of CPT. AID 686978, 2013. DT40 Tdp1-/- hTDP1 cells, no CPT, ATP luminescence, 48 h. 15% of 420,000 active. Potency, µM (doses to about 46.2 µM), without a hit: at the top dose activity change, negative = growth inhibition, usual class: inhibitors; also: potency is read from the fitted curve at half-maximal effect; % is scaled to controls: 0 for no effect and ±100 for the full control effect; nearly all actives have a fitted effect of over 55% in size
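A cellular qHTS used chicken DT40 cells lacking endogenous Tdp1 but carrying stably transfected human TDP1. Compounds were applied without camptothecin, and cell growth kinetics were judged by ATP-dependent luminescence after ≥48 hr.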
IL1B secr inh: blocks inflammasome-driven IL-1 beta release; THP-1 LPS/ATP IL-1B secretion, AlphaLISA, 16 h; stronger effect = lower value; activity change, % at 57.5 µM; 4.7% of 360,000 active; in the data active = activity change below about -50%; inconclusive = mostly about -30% to -49%; also: % is scaled to controls: 0 for no effect and ±100 for the full control effect
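THP-1 cells pretreated 1 hr with compounds (up to 57.5 uM final), then stimulated with LPS (250 ng/mL final) plus ATP (1.25 mM final); secreted IL-1B measured by AlphaLISA after 16 hr, decreased signal indicating inhibition.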
D3 antag: D3 dopamine receptor (human) antagonism; P35462; D3R cells, DiscoveRx beta-arrestin luminescence, antagonist mode; stronger effect = lower value; max response, negative = inhibition, %; 2.5% of 360,000 active; in the data active = max response below about -50%; inconclusive = no clear call, values can overlap the other calls; also: % is scaled to controls: 0 for no effect and ±100 for the full control effect
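Cells plated overnight at 1500 cells/well, then exposed to library compounds with dopamine controls for 90 minutes at 37 degrees C. DiscoveRx reagent added for 30–60 minutes at room temperature; luminescence read, quantitative HTS format.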
* marks the source's active call; other numbers are inactive results; ? = inconclusive; . = no result given; ! = not confirmed by another sample. Unless noted, calls follow the shape of the dose curve; as a rule, active = well fitted inhibition curve with a large enough effect; inconclusive = small, poorly fitted or top-dose-only effect; inactive = flat fitted curve, though single readings scatter.

SMILES	DT40 TDP1 CPT	DRD3 agonist	ClpP mod	TDP1 cell noCPT	IL1B secr inh	D3 antag
CCOc1ccc(/C=C2\SC(=S)N(CCC(=O)Nc3ccc(C(=O)O)cc3)C2=O)cc1	0.2%	-1.2	0.6%	9.9%	-15.4	4.5
O=C(NC1CC(=O)N(c2ccc(F)cc2)C1)c1ccc2c(c1)OCO2 (stereo unspecified)	-6.8%	-3.3	-3.2%	-18.2%	.	.
O=[N+]([O-])c1ccc(C=Nc2cccc3ccccc23)s1	20.6µM*	4.0	.	20.6µM*	-96.9*	?
CCOc1ccc(CCNC(=O)c2cc3sccc3n2C)cc1OCC	16.4µM*	1.4	1.6%	10.3µM*	-5.8	12.8
COc1ccccc1N1CCN(C(=O)C2CCCCN2S(=O)(=O)c2ccc(C)cc2)CC1 (stereo unspecified)	18.4µM*	-2.8	-2.2%	?	-4.1	-9.4
Cc1ccc(CNS(=O)(=O)c2ccc(C(F)(F)F)cc2)n1C	-0.9%	9.1	-1.1%	-6.4%	?	24.2
CN(C)C(=O)c1ccc(NC(=O)CC2SC(N3CCCC3)=NC2=O)cc1 (stereo unspecified)	2.9%	0.7	-2.9%	8.3%	4.5	18.6
Cc1cc(C(=O)C(=O)N(C)C)c(C)n1-c1ccc(Cl)c(Cl)c1	?	7.0	-1.9%	20.6µM*	6.0	18.5
CN(C)CCCN1C(=O)c2cccc3cccc(c23)C1=O	?	-0.8	?	?	-89.3*	3.5
c1c2c(cc3sc(N4CCOCC4)nc13)OCCO2	?	2.2	-0.3%	18.4µM*	-13.3	12.7
CCCCCC(=O)O[C@H](CC(=O)O)C[N+](C)(C)C	7.7%	.	.	-11.1%	.	.
CCc1nc2c(OCc3cccc(Cl)c3)cccn2c1N(C)C(=O)c1ccc(OC)cc1	?	-11.9	0.2%	16.4µM*	-0.1	-15.5
Cc1ccc(-c2cn3nc(-c4ccccc4)c(-c4ccccc4)nc3n2)cc1	?	-5.0	.	?	-74.4*	5.2
O=C(COc1ccccc1)NCC(=O)N/N=C/c1ccc(Br)cc1	-19.2%	-11.2	-1.9%	-10.9%	-7.5	-1.2
CCc1nc2c(OCc3ccc(Cl)cc3)cccn2c1N(C)C(=O)c1ccc(C)cc1	18.4µM*	-11.3	-4.2%	18.4µM*	?	-13.8
O=C(c1ccccc1)N1N=C(c2ccccc2)CC1c1ccccc1O (stereo unspecified)	23.1µM*	4.6	.	?	-108.0*	11.7
COc1ccc(Cl)cc1NC(=S)NNC(=O)C1(C)CC1(Cl)Cl (stereo unspecified)	4.0%	4.3	.	?	?	-23.5
COC(=O)c1c(SCc2ccc(C#N)cc2)nc(=O)[nH]c1C	-26.9%	11.5	.	-19.1%	-5.5	19.3
Cc1cccc2sc(N(CCCN(C)C)C(=O)c3ccc(Cl)s3)nc12	23.1µM*!	-3.6	-5.5%	?	-61.8*	7.0
CC1(C(=O)NS(=O)(=O)Cc2ccccc2)CCN1C(=O)Cc1cc(F)ccc1F (stereo unspecified)	-12.3%	3.8	-0.5%	7.7%	-0.7	1.0
CCc1cccc(C)c1NC(=O)CSc1nc2ccccc2nc1Cc1ccccc1	?	-3.7	-8.7%	16.4µM*	.	.
Cc1ccc(/C(N)=N/OC(=O)c2cc(-c3ccccc3)nc3ccccc23)cc1	-28.2%	-7.8	-1.7%	?	5.2	9.4
CC1N=C2c3ccccc3N=C(SCC(=O)NCCc3ccc(Cl)cc3)N2C1=O (stereo unspecified)	?	4.6	4.1%	-15.1%	.	.
COc1ccc(NC(=O)C2CCC(C(C)(C)C)CC2)cc1S(=O)(=O)N1CCOCC1 (stereo unspecified)	20.6µM*	8.4	-2.6%	?	35.1	-5.7
Cc1nnc(NC(=O)CN2CCN(Cc3ccc(F)cc3Cl)CC2)s1	-21.6%	-11.5	1.2%	-1.1%	31.2	-26.0
SMILES	DT40 TDP1 CPT	DRD3 agonist	ClpP mod	TDP1 cell noCPT	IL1B secr inh	D3 antag
Cc1ccc(S(=O)(=O)N2C[C@H]3[C@H]4C(=O)N(c5ccccc5)C(=O)[C@H]4CC(=O)[C@H]3[C@@H]2c2cccc3ccccc23)cc1	1.2%	1.0	0.8%	18.9%	16.3	1.9
COC(=O)c1ccc(NC(=O)Nc2ccc([N+](=O)[O-])cc2)cc1	2.59µM*	9.5	4.1%	2.31µM*	?	-7.0
c1ccc(Nc2nc(-c3ccncc3)nc3ccccc23)cc1	-2.3%	-4.6	-5.5%	-19.1%	4.7	64.8
CC(C)OCCCNc1nc(-c2ccccc2)nc2ccccc12	?	3.2	-4.7%	14.6µM*	0.5	42.0
COC(=O)c1ccc(CSc2nc3c([nH]c4ccccc43)c(=O)n2-c2cc(C)cc(C)c2)o1	?	-2.2	-0.3%	?	.	.
CCNc1oc(/C=C/c2ccc(OCC)cc2)nc1C#N	7.31µM*	3.3	4.2%	8.2µM*	-1.1	7.1
Cc1ccc(-n2c(=O)c3ccc(C(=O)NCc4ccco4)cc3n(Cc3ccc(Cl)cc3)c2=O)cc1	18.4µM*	9.5	-15.6%	6.51µM*	.	.
COc1cc(Nc2nc(SCc3cccc(Cl)c3)nc3ccccc23)cc(OC)c1	?	8.2	31.6µM*	?	.	.
Cc1nnc2nc(-c3ccccc3)nc(-c3ccccc3)n12	?	0.2	3.9%	14.6µM*	-7.7	20.2
CCNc1ncc2nc(C)c(=O)n(-c3ccc(OC)cc3)c2n1	?	.	.	2.06µM*	.	.
COc1ccc2[nH]cc(/C=N/NS(=O)(=O)c3ccc(C)cc3)c2c1	14.6µM*	6.0	2.0%	13µM*	15.5	1.1
COC(=O)c1nc(NNC(=O)c2ccccc2)sc1-c1ccccc1	10.8%	-5.3	.	6.9%	-13.8	-10.3
CC(C)[C@H](NC(=O)[C@@H]1Cc2ccccc2CN1C(=O)OC(C)(C)C)C(=O)NCC1CCCO1 (stereo partly specified)	3.0%	-21.1	-0.6%	3.7%	32.3	0.7
C=CCOc1cccc(/C=N/NC(=O)CN(c2cc(Cl)ccc2OC)S(=O)(=O)c2ccc(C)c([N+](=O)[O-])c2)c1	?	3.2	1.6%	16.4µM*	-7.3	-4.6
CCc1ccccc1NC(=O)CSc1nc2c(oc3ccccc32)c(=O)n1-c1ccccc1F	?	-5.0	-8.7%	18.4µM*	.	.
CCN(CC)CCCNC(=O)c1sc2nc(-c3ccc(F)cc3)cn2c1C	?	-51.2	-1.6%	?	-20.4	-62.3*
COc1ccccc1[C@@H]1C(c2cccc(C)c2)=NN(c2ccccc2)[C@H]1C(=O)N1CCOC1=O	?	0.9	4.1%	-13.5%	-3.2	0.0
CCCCOc1ccc(NC2=NC3(CCCC3)N=C(N)N2)cc1	16.4µM*	-3.0	-0.1%	16.4µM*	-28.2	-14.6
c1ccc(CNc2c3ccccc3nc3ccccc23)cc1	13µM*	-4.1	-8.5%	18.4µM*	-99.9*	-7.1
CCc1ccccc1NC(=O)c1sc2nc3n(c(=O)c2c1C)CCC3	-15.0%	-15.7	-1.8%	?	.	.
